Results on 35 compounds are retold here after PubChem BioAssay AID1494158 (National Center for Advancing Translational Sciences (NCATS), 2020).

Molecules are shown by their SMILES. Inconclusive results are not listed. Active and inactive are the calls of the source. Calls follow the shape of the full dose curve.

The assay is described as follows: VSV-G qHTS counterscreen for inhibitors of SARS-S pseudo-typed particle cell entry. The settings on record: VSV-G pseudotyped particle entry counterscreen, luciferase; series mostly up to 57.1 µM. Background: Quantitative high-throughput screening tests each substance at several concentrations.
`CC[C@@]1(O)C(=O)OCc2c1cc1n(c2=O)Cc2c-1nc1ccccc1c2/C=N/OC(C)(C)C`: the Potency is 0.0764 µM (active). The same measure for `COc1cccc2c1C(=O)c1c(O)c3c(c(O)c1C2=O)C[C@@](O)(C(=O)CO)C[C@@H]3O[C@H]1C[C@H](N)[C@@H](O)[C@H](C)O1`: 4.82 µM (active); for `CCCCN=C(N)N=C(N)N`: “inactive”; for `Nc1ccn([C@@H]2O[C@H](CO)[C@@H](O)C2(F)F)c(=O)n1`: 0.171 µM (active). The figure for `CCN(CC)CCNC(=O)c1c(C)[nH]c(/C=C2\C(=O)Nc3ccc(F)cc32)c1C` is 17.1 µM (active). As to `CN1CC[C@H](CN2c3ccccc3Sc3ccccc32)C1`, the Potency entry is “inactive”.

Turning to `COc1cc2nccc(Oc3ccc(NC(=O)NC4CC4)c(Cl)c3)c2cc1C(N)=O`, the Potency is 17.1 µM (active). The same measure for `CC[C@@]1(O)C(=O)OCc2c1cc1n(c2=O)Cc2cc3c([N+](=O)[O-])cccc3nc2-1`: 0.124 µM (active). The same measure for `COc1ccc(Cc2nccc3cc(OC)c(OC)cc23)cc1OC`: 19.2 µM (active); for `CCn1cc(C(=O)O)c(=O)c2cc(F)c(N3CCNC(C)C3)c(F)c21` (stereo not given): “inactive”. On to `Nc1nc(Cl)nc2c1ncn2C1CC(O)C(CO)O1` (stereo not given), for which the Potency is 5.41 µM (active).

As to `CC(C)C(=O)Oc1ccc(CO)cc1[C@H](CCN(C(C)C)C(C)C)c1ccccc1`, the Potency is 27.1 µM (active). The figure for `C=C(C)[C@H]1Cc2c(ccc3c2O[C@@H]2COc4cc(OC)c(OC)cc4[C@@H]2C3=O)O1` is 0.0383 µM (active); for `Cc1cc(C(C#N)c2ccc(Cl)cc2)c(Cl)cc1NC(=O)c1cc(I)cc(I)c1O` (stereo not given) it is 30.4 µM (active); for `N/C(=N\N=C\c1ccc(Cl)cc1)N/N=C/c1ccc(Cl)cc1` it is 24.1 µM (active). The figure for `CC(C)(C)c1ccc(C(=O)CCCN2CCC(OC(c3ccccc3)c3ccccc3)CC2)cc1` is 27.1 µM (active); for `CCCCCCCCCCCCCC[n+]1ccc(C)cc1` it is 1.92 µM (active); for `CCCCCCCCCCCC[n+]1ccc2ccccc2c1` it is 1.92 µM (active). Take `Cc1nnc(C(=O)NC(C)(C)c2nc(C(=O)NCc3ccc(F)cc3)c(O)c(=O)n2C)o1`: the Potency was 0.0171 µM (active). The figure for `CNC(=O)c1cc(Oc2ccc(NC(=O)Nc3ccc(Cl)c(C(F)(F)F)c3)c(F)c2)ccn1` is 10.8 µM (active); for `CC[C@@]1(O)C(=O)OCc2c1cc1n(c2=O)Cc2cc3c(CN(C)C)c(O)ccc3nc2-1` it is 0.383 µM (active); for `COc1cc2nccc(Oc3ccc(NC(=O)C4(C(=O)Nc5ccc(F)cc5)CC4)cc3)c2cc1OC` it is 21.5 µM (active). The figure for `CCC(C)(C)C(=O)O[C@H]1C[C@@H](C)C=C2C=C[C@H](C)[C@H](CC[C@@H]3C[C@@H](O)CC(=O)O3)[C@H]21` is 1.21 µM (active); for `C[C@]12CC[C@H](O)C[C@H]1CCC1C2CC[C@]2(C)[C@@H](c3ccc(=O)oc3)C[C@H]3O[C@]132` (stereo not given in full) it is 9.61 µM (active); for `COc1ccc2cc3[n+](cc2c1OC)CCc1cc2c(cc1-3)OCO2` it is 17.1 µM (active). Turning to `CC(C)OC(=O)OCOP(=O)(CO[C@H](C)Cn1cnc2c(N)ncnc21)OCOC(=O)OC(C)C`, the Potency was 0.0961 µM (active). The figure for `COC(=O)C[C@](O)(CCCC(C)(C)O)C(=O)O[C@@H]1C(OC)=C[C@]23CCCN2CCc2cc4c(cc2[C@H]13)OCO4` is 1.36 µM (active); for `Cc1cn([C@H]2C[C@H](N=[N+]=[N-])[C@@H](CO)O2)c(=O)[nH]c1=O` it is 3.41 µM (active). The figure for `N#CC(c1ccc(Cl)cc1)c1c(Cl)cc(-n2ncc(=O)[nH]c2=O)cc1Cl` (stereo not given) is 10.8 µM (active); for `CC(=O)N1CCN(c2ccc(OC[C@H]3CO[C@](Cn4ccnc4)(c4ccc(Cl)cc4Cl)O3)cc2)CC1` it is 19.2 µM (active).

For the compound `CC(=O)[C@]1(O)Cc2c(O)c3c(c(O)c2[C@@H](O[C@H]2C[C@H](N)[C@H](O)[C@H](C)O2)C1)C(=O)c1ccccc1C3=O`, the Potency was 4.82 µM (active). The figure for `NCCNc1ccc(NCCN)c2c1C(=O)c1ccncc1C2=O` is 3.41 µM (active); for `CC(C)C[C@H](NC(=O)[C@H](CCc1ccccc1)NC(=O)CN1CCOCC1)C(=O)N[C@@H](Cc1ccccc1)C(=O)N[C@@H](CC(C)C)C(=O)[C@@]1(C)CO1` it is 0.764 µM (active). The figure for `Oc1c(Cl)cc(Cl)c(Cl)c1Cc1c(O)c(Cl)cc(Cl)c1Cl` is 2.71 µM (active); for `COc1cc(NS(C)(=O)=O)ccc1Nc1c2ccccc2nc2ccccc12` it is 0.764 µM (active).
